Read-out in assay [1]: Thyroid Hormone Responsive (THRSP), THRSP (gene 7069)
The assay is described as follows: LTEA_HepaRG_THRSP: Life Technologies and Expression Analysis (LTEA) Assay for Thyroid Hormone Responsive (THRSP) using HepaRG (AID 2283536; active = hit-call score of the fitted dose curve at least 0.9, where 1 is the maximum; inactive = score below 0.9). The conditions noted are these: mRNA level, 48 h; actives raise or lower the signal. The method, boiled down:
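Differentiated HepaRG cells treated 48 h in serum-free induction medium with 8 half-log concentrations up to 100 uM (0.5% DMSO), duplicates. THRSP mRNA by TaqMan qRT-PCR normalised to ACTB, GAPDH, POLR2A; bidirectional fit versus DMSO.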

Read-out in assay [2]: Cellular tumor antigen p53 (Homo sapiens) (UniProt P04637)
The experiment in a line: LTEA_HepaRG_TP53: Life Technologies and Expression Analysis (LTEA) Assay for Tumor Protein P53 (TP53) using HepaRG (AID 2283537; active = hit-call score of the fitted dose curve at least 0.9, where 1 is the maximum; inactive = score below 0.9). The conditions noted are these: mRNA level, 48 h; actives raise or lower the signal. In short, it runs like this:
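HepaRG, 48 h exposure, top 100 uM, half-log 8-point, 0.5% DMSO vehicle, duplicates. Read: TP53 mRNA by TaqMan qRT-PCR, normalised to ACTB/GAPDH/POLR2A; bidirectional fit vs DMSO.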

Read-out in assay [3]: UDP glucuronosyltransferase (UGT1A1), UGT1A1 (gene 54658)
The assay is described as follows: LTEA_HepaRG_UGT1A1: Life Technologies and Expression Analysis (LTEA) Assay for UDP glucuronosyltransferase (UGT1A1) using HepaRG (AID 2283538; active = hit-call score of the fitted dose curve at least 0.9, where 1 is the maximum; inactive = score below 0.9). The settings on record: mRNA level, 48 h; actives raise or lower the signal. The method, boiled down: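 Human liver HepaRG cultures receive test chemical for 48 h, up to 100 uM in 0.5% DMSO, with phenobarbital induction controls. UGT1A1 mRNA is measured by qRT-PCR and normalized to ACTB, GAPDH and POLR2A.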

Read-out in assay [4]: X-box binding protein 1 (XBP1), XBP1 (gene 7494)
The assay is described as follows: LTEA_HepaRG_XBP1: Life Technologies and Expression Analysis (LTEA) Assay for X-box binding protein 1 (XBP1) using HepaRG (AID 2283540; active = hit-call score of the fitted dose curve at least 0.9, where 1 is the maximum; inactive = score below 0.9). The conditions noted are these: mRNA level, 48 h; actives raise or lower the signal. The method, boiled down: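 XBP1 transcript by qRT-PCR (housekeeping-normalized: ACTB, GAPDH, POLR2A) after 48 h chemical treatment of HepaRG cells, 8-point half-log series topping at 100 uM, vehicle 0.5% DMSO. Gain and loss of signal fitted relative to DMSO.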

Assay [5] can be described thus: LTEA_HepaRG_LDH_cytotoxicity: Cytotoxicity Assessment in the Life Technologies and Expression Analysis (LTEA) Assay (AID 2283563). In short, it runs like this:
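LDH release into culture medium read after 48 h chemical treatment of HepaRG cells. Duplicate wells, eight-point half-log series topping at 100 uM, 0.5% DMSO vehicle and baseline.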

Assay [6] can be described thus: ATG_XTT_Cytotoxicity: Cytotoxicity Assessment in the Attagene TRANS-FACTORIAL HepG2 Assay (AID 2283584). In short, it runs like this:
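Viability endpoint from XTT after 24 h chemical exposure of reporter-transfected human HepG2 liver cells; signal loss fitted relative to DMSO negative control.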

A short description of assay [7]: TOX21_p53_BLA_p2_viability: Viability Assessment in the Tox21 HCT-116 p53 Agonism Beta-lactamase Assay, Phase 2 (AID 2283591).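 Also: compound exposure lasted 16 h at 37 °C; actives lower the ATP signal meaning cytotoxicity.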 The method, boiled down: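 HCT116 p53-bla cells, 4000/well, dosed after 5 h plating (217-fold dilution of DMSO stocks) and incubated 16 h at 37C. Viability taken as cellular ATP by CellTiter-Glo luminescence after 30 min RT; signal loss marks cytotoxicity.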

Assay [8] is described as follows: TOX21_p53_BLA_p3_viability: Viability Assessment in the Tox21 HCT-116 p53 Agonism Beta-lactamase Assay, Phase 3 (AID 2283593).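 Also: cells exposed to compound for 16 h before reading.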 In short, it runs like this:
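HCT116 cells, 4000/well, dosed 5 h after plating by pin transfer (217-fold dilution from DMSO stock) and incubated 16 h at 37C, 5% CO2. Viability read as ATP luminescence with CellTiter-Glo after 30 min at room temperature.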

Assay [9] addresses Cellular tumor antigen p53 (Homo sapiens) (UniProt P04637). The experiment in a line: TOX21_p53_BLA_p3_ratio: Tox21 HCT-116 p53 Agonism Beta-lactamase Assay, Ratio, Phase 3 (AID 2283596). In short, it runs like this: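 HCT116 p53-bla cells (4000/well) given compound in DMSO (217-fold dilution) after 5 h, incubated 16 h at 37C. CCF4-AM substrate 2 h at room temperature; 460/530 nm emission ratio, gain fitted against DMSO.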

Assay [10] can be described thus: TOX21_p53_BLA_p4_viability: Viability Assessment in the Tox21 HCT-116 p53 Agonism Beta-lactamase Assay, Phase 4 (AID 2283597).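 Also: hits lower the luminescence signal meaning cytotoxicity.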 The method, boiled down: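 Following a 16 h exposure at 37C, the treated HCT116 wells were first read for the FRET ratio. They were then lysed with CellTiter-Glo, and ATP luminescence was recorded after 30 min at room temperature.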
In assay [11] the target is Cellular tumor antigen p53 (Homo sapiens) (UniProt P04637). The assay is described as follows: TOX21_p53_BLA_p5_ratio: Tox21 HCT-116 p53 Agonism Beta-lactamase Assay, Ratio, Phase 5 (AID 2283599). In short, it runs like this: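 HCT-116 p53-bla cells (4000/well) plated 5 h, dosed with compound (217-fold DMSO dilution) for 16 h at 37 C; CCF4-AM substrate 2 h at room temperature. Activity is the 460/530 nm emission ratio (405 nm excitation), fitted in gain-of-signal direction versus DMSO.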

Assay [12] is described as follows: TOX21_p53_BLA_p5_viability: Viability Assessment in the Tox21 HCT-116 p53 Agonism Beta-lactamase Assay, Phase 5 (AID 2283600). In short, it runs like this: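 After the 460/530 nm beta-lactamase measurement, the wells received an ATP-detection luciferase reagent; signal was read 30 min later at RT. Compound treatment lasted 16 h on cells pre-incubated 5 h post-seeding.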

The target of assay [13] is Cellular tumor antigen p53 (Homo sapiens) (UniProt P04637). The assay is described as follows: TOX21_p53_BLA_p4_ratio: Tox21 HCT-116 p53 Agonism Beta-lactamase Assay, Ratio, Phase 4 (AID 2283601). The method, boiled down:
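HCT-116 p53 beta-lactamase reporter cells (4000/well) preincubated 5 h, then compound (217-fold dilution of DMSO stock) for 16 h at 37C. CCF4-AM substrate added 2 h at room temperature; 460/530 nm emission ratio fitted upward versus DMSO.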

Assay [14] in a line: Tanguay_ZF_120hpf_MORT_legacy: (Legacy) Oregon State University Tanguay Lab 120 Hour Post-fertilization zebrafish Assay for Mortality (AID 2283633). In short, it runs like this:
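Static waterborne exposure from 6 to 120 hpf at 28C of single dechorionated wild-type (5D) embryos per well, 0.64% DMSO final. Death recorded present/absent by brightfield at 24 and 120 hpf.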

A short description of assay [15]: Tanguay_ZF_120hpf_AXIS_legacy: (Legacy) Oregon State University Tanguay Lab 120 Hour Post-fertilization zebrafish Assay for Body Axis Malformation (AID 2283635).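 As to AC50: potency for an increased fraction of larvae scored with body axis malformation.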 In short, it runs like this: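 Binary scoring of axis defects at 120 hpf under brightfield, fitted positive versus DMSO. Tropical 5D embryos, chorion removed by pronase at 4 hpf, were singly exposed in sealed, dark plates at 28C from 6 hpf; DMSO 0.64% final.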

Assay [16] is described as follows: Tanguay_ZF_120hpf_EYE_legacy: (Legacy) Oregon State University Tanguay Lab 120 Hour Post-fertilization zebrafish Assay for Eye Malformation (AID 2283636).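 Also: binary presence or absence of eye malformation scored by brightfield in 120 hpf larvae.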 In short, it runs like this: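 Dechorionated Tropical 5D zebrafish embryos, one per well from 6 hpf, static exposure to 120 hpf at 28C, 0.64% DMSO. Eye malformation scored present/absent by brightfield; dead embryos not scored.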

Assay [17] can be described thus: Tanguay_ZF_120hpf_SNOU_legacy: (Legacy) Oregon State University Tanguay Lab 120 Hour Post-fertilization zebrafish Assay for Snout Malformation (AID 2283637). The method, boiled down: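 Dechorionated tropical 5D wild-type zebrafish embryos exposed statically from 6 to 120 hpf at 28C, one per well, in 0.64% DMSO. Snout malformation scored as present/absent by brightfield at 120 hpf; dead embryos not scored.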

Assay [18] has as its target Cellular tumor antigen p53 (Homo sapiens) (UniProt P04637). The assay is described as follows: TOX21_p53_BLA_p2_ratio: Tox21 HCT-116 p53 Agonism Beta-lactamase Assay, Ratio, Phase 2 (AID 2283592). In short, it runs like this:
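Gain-of-signal p53 agonism was scored from the beta-lactamase FRET ratio (460/530 nm, 405 nm excitation) in HCT116 cells treated 16 h at 37C, 5% CO2, with DMSO serving as negative control and baseline.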

Read-out in assay [19]: UDP glucuronosyltransferase (UGT1A6), UGT1A6 (gene 54578)
The assay is described as follows: LTEA_HepaRG_UGT1A6: Life Technologies and Expression Analysis (LTEA) Assay for UDP glucuronosyltransferase (UGT1A6) using HepaRG (AID 2283539; active = hit-call score of the fitted dose curve at least 0.9, where 1 is the maximum; inactive = score below 0.9). The settings on record: mRNA level, 48 h; actives raise or lower the signal. In short, it runs like this:
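Expression was quantified by TaqMan qRT-PCR on Fluidigm arrays with ACTB/GAPDH/POLR2A normalization and bidirectional fitting against 0.5% DMSO. HepaRG cells (~100,000/well) were treated in duplicate for 48 h at eight half-log concentrations up to 100 uM in serum-free induction medium.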

A short description of assay [20]: Tanguay_ZF_120hpf_YSE_legacy: (Legacy) Oregon State University Tanguay Lab 120 Hour Post-fertilization zebrafish Assay for Yolk Sac Edema (AID 2283634).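 As to AC50: actives raise the incidence of yolk sac edema above the DMSO baseline.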 The method, boiled down: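 Presence or absence of yolk sac edema was recorded at 120 hpf in surviving larvae. These were wild-type Tropical 5D embryos, chorion removed at 4 hpf, held in static exposure at 28C from 6 hpf with 0.64% DMSO vehicle.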

Structures are written as SMILES. Several values for one entry are separate records, joined by “and”; a condition that tells them apart may be missing. Identical values can stand only once. Records with an inconclusive call do not appear. More than one record can exist for a structure, and the calls need not agree. Activity calls are given as the source filed them. The calls were made as follows, unless noted: active = hit-call score of the fitted dose curve at least 0.9, where 1 is the maximum; inconclusive = response in the unintended direction; inactive = score below 0.9.

Cellular tumor antigen p53 (Homo sapiens), sequence (P04637 whole entry, looked up): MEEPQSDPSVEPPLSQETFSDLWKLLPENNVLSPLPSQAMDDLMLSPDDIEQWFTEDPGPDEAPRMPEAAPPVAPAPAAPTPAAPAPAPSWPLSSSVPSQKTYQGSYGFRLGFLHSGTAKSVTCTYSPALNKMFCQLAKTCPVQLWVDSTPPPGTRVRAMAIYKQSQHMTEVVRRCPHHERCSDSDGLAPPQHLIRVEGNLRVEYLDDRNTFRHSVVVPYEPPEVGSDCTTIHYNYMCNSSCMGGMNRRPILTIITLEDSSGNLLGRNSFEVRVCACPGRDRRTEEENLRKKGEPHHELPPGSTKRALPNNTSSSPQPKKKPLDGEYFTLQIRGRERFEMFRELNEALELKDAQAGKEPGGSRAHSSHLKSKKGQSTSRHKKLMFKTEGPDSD

For the compound `O=c1[nH]cc(F)c(=O)[nH]1`, the concentration at half-maximal activity (AC50) is 51 µM (active) in [1]; 1.34 µM (active) and 1.39 µM (active) in assay [7]; 882 nM (active) and 2.38 µM (active) in [8]; 2.99 µM (active) and 2.3 µM (active) and 5.29 µM (active) in assay [9]; 15.7 µM (active) and 9.55 µM (active) in assay [10]; 3.72 µM (active) and 3.09 µM (active) and 4.2 µM (active) in [11]. Besides, the AC50 in assay [12] is 1.68 µM (active); in [13], 3.73 µM (active) and 4.64 µM (active) and 5.42 µM (active). Further, the call in assay [2], in assay [3], in assay [4], in assay [5], in assay [6] and in [7] was inactive. Further, the result in assay [8], in [10], in assay [12], in assay [14], in assay [15] and in assay [16] was inactive. Further, in [17], the call was inactive.

Consider `COc1ccc2c(c1)c(CC(=O)O)c(C)n2C(=O)c1ccc(Cl)cc1`, for which the outcome in [1], in assay [2], in assay [3], in [4], in assay [5] and in assay [6] was inactive. For the same compound, the result in [7], in assay [18], in assay [8], in assay [9], in assay [10] and in assay [11] was inactive. For the same compound, the outcome in [12], in [13], in [14], in assay [15], in assay [16] and in assay [17] was inactive.

With `Oc1ccc2ccccc2c1N=Nc1ccccc1`, the AC50 was 2.19 µM (active) in [1]; 0.811 µM (active) in assay [3]; 7.84 µM (active) in assay [4]; 43.7 µM (active) in assay [20]; 17.3 µM (active) in assay [15]; 43.8 µM (active) in [17]. Besides, the outcome in [2], in assay [19], in [6], in [7], in assay [18] and in [8] was inactive. Further, the outcome in assay [9], in [11], in [12], in [13], in assay [14] and in assay [16] was inactive.

`OC[C@@H](O)[C@@H](O)[C@H](O)[C@H](O)CO`: the compound was classed as inactive in [1], in assay [2], in assay [3], in assay [4], in assay [5] and in assay [6]. For the same compound, the compound was called inactive in assay [7], in assay [18], in assay [8], in assay [9], in [11] and in assay [12]. The outcome in [13], in assay [14], in [20], in assay [15], in assay [16] and in assay [17] was inactive.

As to `CC1=C(/C=C/C(C)=C/C=C/C(C)=C/CO)C(C)(C)CCC1`, the outcome in [1], in assay [2], in assay [4], in assay [5], in assay [6] and in [7] was inactive. For the same compound, the result in assay [18], in [8], in [9], in assay [11], in assay [12] and in assay [13] was inactive. The compound was called inactive in assay [14], in assay [20], in [15], in assay [16] and in assay [17]. For the same compound, the AC50 in [3] is 41.5 µM (active); in assay [10], 78.5 µM (active); in assay [11] it was 86.4 µM (active).

`Cc1nc(C)nc(N2C[C@@H](C)N(c3ccnc([C@@H](C)O)n3)[C@@H](C)C2)n1`: the outcome in [1], in assay [2], in assay [3], in assay [19], in assay [4] and in [5] was inactive. Besides, the result in [7], in [8], in assay [12], in [14], in assay [20] and in assay [15] was inactive. Further, the outcome in assay [16] and in assay [17] was inactive.

On to `C1CCC(SSC2CCCCC2)CC1`, for which the compound was classed as inactive in assay [1], in [2], in assay [3], in [4], in [5] and in assay [6]. Moreover, the call in assay [7], in assay [18], in assay [8], in assay [9], in [11] and in [12] was inactive. Further, the outcome in assay [13], in [14], in assay [20] and in [15] was inactive.

Broadly, the AC50 is the midpoint of the concentration-response curve, whichever way the signal moves.

(Values after PubChem BioAssay (EPA / NIEHS).)
